Experimental data taken from PubChem BioAssay (NCATS).
Records with an inconclusive call do not appear. Calls of active or inactive are those of the source. Calls follow the shape of the dose curve; as a rule, active = well fitted curve in the direction sought with a large enough effect; inconclusive = small, poorly fitted or top-dose-only effect, or another doubt; inactive = no such curve, though single readings can be large; an effect the other way counts as inactive or inconclusive.

What was measured:
[1] = molecular target: Arylsulfatase A (Homo sapiens) (UniProt P15289); experiment: qHTS screen for enhancers of Arylsulfatase A (ASA1): LOPAC Validation Assay (AID 720538)
Sequence of Arylsulfatase A (Homo sapiens) (P15289 whole entry, looked up): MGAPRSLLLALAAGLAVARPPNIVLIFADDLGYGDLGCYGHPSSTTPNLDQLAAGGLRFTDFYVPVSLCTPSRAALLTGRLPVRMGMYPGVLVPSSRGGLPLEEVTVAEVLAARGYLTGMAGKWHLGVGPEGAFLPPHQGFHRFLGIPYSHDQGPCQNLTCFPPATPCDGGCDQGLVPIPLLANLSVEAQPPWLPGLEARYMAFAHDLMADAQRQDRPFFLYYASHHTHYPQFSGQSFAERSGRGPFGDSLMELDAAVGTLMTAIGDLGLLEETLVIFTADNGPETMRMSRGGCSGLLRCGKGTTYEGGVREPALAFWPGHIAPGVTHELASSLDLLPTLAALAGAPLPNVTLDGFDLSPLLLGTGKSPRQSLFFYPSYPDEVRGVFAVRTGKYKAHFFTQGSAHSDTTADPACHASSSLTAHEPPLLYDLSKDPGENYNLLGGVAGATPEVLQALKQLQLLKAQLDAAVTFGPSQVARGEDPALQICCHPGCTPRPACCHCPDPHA
In short: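 SV40-transformed fibroblasts from an MLD patient (ASA-I179S) were treated with compound for 48 h at 37 C. They were then lysed with 0.5 mM pNCS substrate (final) for 14 h at room temperature and stopped with NaOH; signal read by fluorescence (Ex 525/Em 598 nm), with increase denoting enhanced activity.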

[2] = qHTS for compounds that reverse cellular toxicity of Amyloid beta (A-beta) peptide in yeast: LOPAC Validation Assay (AID 720559)
In short: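 Yeast expressing toxic A-beta grown with pinned compounds at 30 C for 48 hr. Growth measured as absorbance at 600 nm; data normalized to DMSO and to an equimolar FeCl3/clioquinol mixture as positive control.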

[3] = qHTS for Activators of Parkin Expression: LOPAC Validation Assay (NLuc Reporter) (AID 720572)
In short: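 Neuronal line stably carrying a FLuc/NLuc coincidence reporter under the Parkin promoter, seeded 24 h, then dosed in 7-point series for 24 h at 37 C. NLuc luminescence read after FLuc; normalized to DMSO and positive control (100%).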

[4] = qHTS for Activators of Parkin Expression: LOPAC Validation Assay (FLuc Reporter) (AID 720573)
In short: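 Neuronal cell line stably expressing FLuc/NLuc coincidence reporter under the Parkin promoter, 1,500 cells/well, dosed 24 h after seeding in 7-point series for 24 h at 37 C. FLuc luminescence read; normalized to DMSO and positive control (100%).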

Measured: Potency

O=C(c1ccc2c(c1)OCCO2)N1CCCCC1
inactive: all assays above

Cc1cc(Cn2cnc3c2C[C@@H](C(=O)O)N(C(=O)C(c2ccccc2)c2ccccc2)C3)ccc1N
inactive: all assays above

O=C(O)/C=C/c1ccc(O)c(O)c1
inactive: all assays above

C=CCn1c(=O)c2c(nc(-c3ccc(S(=O)(=O)O)cc3)n2C)n(C)c1=O
inactive: all assays above

CCCCCCCCCCCCCCCCCCOC[C@H](COP(=O)([O-])OCC[N+](C)(C)C)OC
inactive: all assays above

N=S(=O)(O)Cc1noc2ccccc12
inactive: all assays above

CCCCCCCCCCC/C=C\C(C)(C)/C=C\CCCC(=O)O
inactive: all assays above

CC(O)C(O)[C@H]1CNc2nc(N)[nH]c(=O)c2N1 (some centres not stated)
inactive: all assays above

OC[C@H]1NC[C@@H](O)[C@@H]1O
inactive: all assays above

Cc1cccc(C(=O)NCN2CCN(c3ccccc3C#N)CC2)c1
inactive: all assays above

Cc1ccc([N+](=O)[O-])cc1S(=O)(=O)N(C)C
inactive: all assays above

CCc1ccc2c(-c3cccc(Cl)c3)nc(=O)n(CC)c2n1
inactive: all assays above

N=C(N)c1ccc(N)cc1
inactive: all assays above
